Data on nine molecules can be found in PubChem BioAssay (NCATS).

Records with an inconclusive call do not appear. Calls of active or inactive are those of the source. The call rests on the fitted dose curve; in most records, active means well fitted inhibition curve with a large enough effect; inconclusive means small, poorly fitted or top-dose-only effect; inactive means flat fitted curve, though single readings scatter.
Potency means the concentration at half of the fitted maximal effect.

In the test the test system is AS120. Description: qHTS profiling for inhibitors of Plasmodium falciparum proliferation (AID 504749). Further: nearly all actives have a fitted effect of over 60% in size. The following applies: P. falciparum in erythrocytes, SYBR Green DNA, 72 h; series mostly up to 28.7 µM. The essentials: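 Three-day growth assay of blood-stage parasites in erythrocytes (0.3% parasitemia, 2.5% hematocrit) at 37 C, 5% CO2, quantified by SYBR Green DNA staining after overnight detergent lysis.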
On to `CO/N=C(/C(=O)N[C@@H]1C(=O)N2C(C(=O)O)=CCS[C@H]12)c1csc(N)n1`, for which the Potency entry is “inactive”.

For `Cc1cc(CC(C)CC(C)(C)C)n(O)c(=O)c1` (centres undefined), the Potency is 2510 nM (active). Take `CC1CCC(C(C)C)C(OC(=O)c2ccccc2O)C1` (centres undefined): the Potency result is “inactive”. The same measure for `CC(C)(CO)C(O)C(=O)NCCCC(=O)O` (centres undefined): 7.1 nM (active); for `CO[C@@H]1[C@@H](OC2OC(C)C(OC3CC(C)(O)C(OC(=O)CC(C)C)C(C)O3)C(N(C)C)C2O)[C@@H](CC=O)C[C@@H](C)C(=O)/C=C\C2O[C@H]2C[C@@H](C)OC(=O)C[C@H]1OC(C)=O` (some centres undefined): 10000 nM (active); for `CCC(=O)O[C@@H](OP(=O)(CCCCc1ccccc1)CC(=O)N1C[C@H](C2CCCCC2)C[C@H]1C(=O)O)C(C)C` (some centres undefined): “inactive”. For `CC(=O)O[C@@]12CO[C@@H]1C[C@H](O)[C@@]1(C)C(=O)[C@H](O)C3=C(C)[C@@H](OC(=O)C(O)[C@@H](NC(=O)OC(C)(C)C)c4ccccc4)C[C@@](O)([C@@H](OC(=O)c4ccccc4)[C@H]21)C3(C)C` (some centres undefined) the value was 28.2 nM (active); for `CC1(C)S[C@@H]2[C@H](NC(=O)COc3ccccc3)C(=O)N2[C@H]1C(=O)O`, “inactive”; for `CCN1/C(=C/C=C/C=C/c2sc3ccccc3[n+]2CC)Sc2ccccc21`, 5010 nM (active).
